{
  "source": "PubChem BioAssay (EPA / NIEHS)",
  "note": "“And” between values parts separate entries of the source, which are not always exact repeats. Identical values can stand only once. Where a structure was tested more than once in an assay, its records may differ in their call. The source made the active and inactive calls. Rule for the calls: active = hit-call score of the fitted dose curve at least 0.9, where 1 is the maximum; inactive = score below 0.9.",
  "data": [
    {"read-out": "ABC Transporter (ABCB11), ABCB11 (gene 8647)", "assay": "LTEA_HepaRG_ABCB11: Life Technologies and Expression Analysis (LTEA) Assay for ABC Transporter (ABCB11) using HepaRG (AID 2283463)", "conditions": "mRNA level, 48 h; actives raise or lower the signal", "protocol": "LTEA_HepaRG is a cell based, multiplexed-readout assay that uses HepaRG, a human liver cell line, with measurements taken at 48 hours after chemical dosing on a 96-well plate.LTEA_HepaRG_ABCB11 is one of 102 assay component(s) measured in the LTEA HepaRG cell culture assay. It is a marker of Steatosis/NR mediated transport.Data from the assay component LTEA_HepaRG_ABCB11 was analyzed into 1 endpoint. This assay endpoint, LTEA_HepaRG_ABCB11, was analyzed with bidirectional fitting relative to DMSO as the negative control and baseline of activity. Using a type of inducible reporter, measures of mRNA induction for gain or loss-of-signal activity can be used to understand regulation of transcription factor activity. To generalize the intended target to other relatable targets, this assay endpoint is annotated to the transporter intended target family, where the subfamily is ABC transporter.\nA total of 1060 chemcials from the ToxCast library were tested in eight-point concentration-response experiments. Cell culture and cytotoxicity assays were conducted at Thermo Fisher Scientific's Custom Services facility (Madison, WI). A single lot of human HepaRG cells (Thermo Fisher Scientific, Frederick, MD) was used for the cell culture experiments. 96-well format collagen type I coated plates of human HepaRG cells were prepared using established methods. Briefly, cryopreserved HepaRG cells were thawed, plated at a density of approximately 100,000 cells/well in HepaRG Thaw, Plate, and General Purpose media (HPRG770, Thermo Fisher Scientific), and incubated for 48 hours. 0.5% DMSO was selected as vehicle control to balance the requisite need of DMSO in HepaRG cultures to maintain differentiation (for example, baseline metabolism, proportions of hepatocytes vs. cholangiocytes), while enabling further hepatic receptor pathway activation (for example, PXR and CAR) in response to chemical exposure. 48 hours after plating, the culture medium was replaced with HepaRG Serum-Free Incudtion Media. Cells were exposed to each test chemical in duplicate and maintained in CO2 incubators for another 48 hours. Chemical plates were thawed to room temperature and 200x concentrations of treatment groups were prepared. 8-point conentration-reponse curves were made with the highest exposure at 100 uM, followed by half-log dilutions, all in 0.5% DMSO. Each test plate contained variouse controls, induction positive controls (1mM phenobarbital), cytotoxicity positive controls ([…] aflatoxin B1), vehicle controls (0.5% DMSO), and total lysis controls (0.5% DMSO). Cell morphology images were taken using an Essen IncuCyte FLR automated microscope, with six 96-well plates imaged in about 24 minutes. Images were captured and exported and JPEG files. Spent culture media was transfered to black-well plates for the LDH assay, and remaining media was sorted at -80 C for later use. Cells were treated with RLT buffer and frozen until shipped for gene expression analysis. Total RNA was isolated from the cell suspension in 75 uL of Buffer RLT (Qiagen, Germantown, MD 20874) by Quintiles/Expression Analysis (Durham, NC) using a custom isolation procedure. Total RNA from each plate well was transferred to a preamplification plate. Fluidigm's 96.96 Dynamic ArrayTM (Fluidigm, Amsterdam, the Netherlands) technology was used for gene expression analyses by quantitative reverse transcription polymerase chain reaction (qRT-PCR, performed by Quintiles/Expression Analysis, Durham, NC)89. Standard TaqManTM Assays (Applied Biosystems/ThermoFisher Scientific, Foster City, CA) were used to assess the expression of 93 genes selected based on their selectivity and sensitivity to important hepatic receptors known to be modulated by environmental chemicals; importance in human hepatocyte functionality; and hepatotoxicity. […]", "values": [
      {"smiles": "CCCCNC(=O)OCC#CI", "AC50": "50 µM (active)"},
      {"smiles": "CCOC(=O)C(Cl)Cc1cc(-n2nc(C)n(C(F)F)c2=O)c(F)cc1Cl", "note": "(stereo not given)", "outcome": "inactive"},
      {"smiles": "CCCC1COC(Cn2cncn2)(c2ccc(Cl)cc2Cl)O1", "note": "(stereo not given)", "AC50": "36.9 µM (active)"},
      {"smiles": "Fc1ccc(Oc2ccnc3cc(Cl)cc(Cl)c23)cc1", "AC50": "89.8 µM (active)"},
      {"smiles": "CCCN(CCC)c1c([N+](=O)[O-])cc(S(N)(=O)=O)cc1[N+](=O)[O-]", "AC50": "82 µM (active)", "outcome": "inactive"},
      {"smiles": "COC(=O)N(OC)c1ccccc1COc1ccn(-c2ccc(Cl)cc2)n1", "AC50": "38.4 µM (active)"},
      {"smiles": "CCCCNC(=O)n1c(NC(=O)OC)nc2ccccc21", "outcome": "inactive"},
      {"smiles": "OC(c1ccc(Cl)cc1)(c1cncnc1)c1ccccc1Cl", "note": "(stereo not given)", "AC50": "89.4 µM (active)"},
      {"smiles": "C#CCOS(=O)OC1CCCCC1Oc1ccc(C(C)(C)C)cc1", "note": "(stereo not given)", "AC50": "23.2 µM (active)"},
      {"smiles": "CC(C)(C)c1ccc(CSc2cnn(C(C)(C)C)c(=O)c2Cl)cc1", "AC50": "2.21 µM (active)"},
      {"smiles": "CCNc1nc(Cl)nc(NC(C)C)n1", "outcome": "inactive"},
      {"smiles": "CCc1nn(C)c(C(=O)NCc2ccc(C(C)(C)C)cc2)c1Cl", "AC50": "0.877 µM (active)"},
      {"smiles": "Cc1ccc(-c2c(Cl)nc(C#N)n2S(=O)(=O)N(C)C)cc1", "AC50": "36.4 µM (active)"},
      {"smiles": "N#Cc1cc(Br)c(O)c(Br)c1", "AC50": "19.9 µM (active)"},
      {"smiles": "O=C(O)COc1nc(Cl)c(Cl)cc1Cl", "AC50": "23.2 µM (active)"},
      {"smiles": "COc1cnc(OC)n2nc(NS(=O)(=O)c3c(OCC(F)F)cccc3C(F)(F)F)nc12", "outcome": "inactive"},
      {"smiles": "CCCCOC(=O)c1ccccc1C(=O)OCCCC", "outcome": "inactive"},
      {"smiles": "O=C(O)c1nc(Cl)ccc1Cl", "outcome": "inactive"},
      {"smiles": "C=CCC1=C(C)C(OC(=O)C2C(C=C(C)C)C2(C)C)CC1=O", "note": "(stereo not given)", "AC50": "64.8 µM (active) and 79.9 µM (active) and 19 µM (active)"},
      {"smiles": "CCOC(=O)CC(SP(=S)(OC)OC)C(=O)OCC", "note": "(stereo not given)", "outcome": "inactive"},
      {"smiles": "N#Cc1nn(-c2c(Cl)cc(C(F)(F)F)cc2Cl)c(N)c1S(=O)C(F)(F)F", "note": "(stereo not given)", "AC50": "27.8 µM (active)"},
      {"smiles": "CON(C)C(=O)Nc1ccc(Cl)c(Cl)c1", "AC50": "43.1 µM (active)"},
      {"smiles": "CC1COC(Cn2cncn2)(c2ccc(Oc3ccc(Cl)cc3)cc2Cl)O1", "note": "(stereo not given)", "AC50": "11.2 µM (active)"},
      {"smiles": "CC(Oc1ccc(Cl)cc1Cl)C(=O)O", "note": "(stereo not given)", "outcome": "inactive"},
      {"smiles": "COP(N)(=O)SC", "note": "(stereo not given)", "outcome": "inactive"},
      {"smiles": "COP(=S)(OC)Oc1nc(Cl)c(Cl)cc1Cl", "AC50": "86.7 µM (active)"},
      {"smiles": "COc1ccc(C(c2ccc(OC)cc2)C(Cl)(Cl)Cl)cc1", "AC50": "86.7 µM (active)"},
      {"smiles": "CO/C=C(/C(=O)OC)c1ccccc1Oc1cc(Oc2ccccc2C#N)ncn1", "AC50": "45.4 µM (active) and 63 µM (active) and 40.5 µM (active)"},
      {"smiles": "CCOP(=S)(OCC)SCn1c(=O)oc2cc(Cl)ccc21", "outcome": "inactive"},
      {"smiles": "O=C(Nc1ccccc1)Nc1ccnc(Cl)c1", "AC50": "26.5 µM (active)"},
      {"smiles": "CS/C(C)=N/OC(=O)N(C)SN(C)C(=O)O/N=C(\\C)SC", "AC50": "33.6 µM (active)"},
      {"smiles": "C=CCC1=C(C)[C@@H](OC(=O)[C@@H]2[C@@H](C=C(C)C)C2(C)C)CC1=O", "AC50": "50 µM (active)"},
      {"smiles": "C=CC1(C)OC(=O)N(c2cc(Cl)cc(Cl)c2)C1=O", "note": "(stereo not given)", "AC50": "38.3 µM (active)"},
      {"smiles": "CNC(=S)S", "outcome": "inactive"},
      {"smiles": "Cc1cc(Cl)ccc1OCC(=O)O", "AC50": "50 µM (active)"},
      {"smiles": "CCON=C(CC)C1=C(O)CC(c2c(C)cc(C)cc2C)CC1=O", "note": "(stereo not given)", "outcome": "inactive"},
      {"smiles": "CC1=C(C(=O)Nc2ccccc2)SCCO1", "AC50": "50 µM (active)"},
      {"smiles": "COc1nc(NC(C)C)nc(NC(C)C)n1", "outcome": "inactive"},
      {"smiles": "N#CC(CCc1ccc(Cl)cc1)(Cn1cncn1)c1ccccc1", "note": "(stereo not given)", "AC50": "72.3 µM (active)"}
    ]}
  ]
}
